# Experimental data from PubChem BioAssay (NCI).
# The panel holds about 79,000 compounds, 15% with a hit somewhere; the sample as a whole holds those more often. Unmarked numbers belong to inactive results. No stated cut-off is given here; in the data, active means growth inhibition above about 70%; inactive means the rest.
# Assay: NCI Yeast Anticancer Drug Screen. Data for the mec2-1 strain (AID 157)
# Conditions: S. cerevisiae mec2-1 strain, at 50.0 µM, stronger effect = higher value
# In short: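 Vehicle-treated cultures served as reference for growth inhibition of compound-exposed mec2-1 yeast.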
row,SMILES,growth inhibition [%]
1,CCOC(=O)c1cc2cc([N+](=O)[O-])ccc2[nH]1,9.5
2,Cc1cc(NS(=O)(=O)c2ccc(NC(=O)c3cccn4c(=O)c5ccccc5nc34)cc2)no1,3.7
3,CN(C)/C=C(/N=C(C#N)C#N)C1OCCO1,8.55
4,Cc1cccc(C2=NC(=C3CCCCC3)C(=O)O2)c1,6.6
5,C1CCC(C(CCCCC(C2CCCCC2)C2CCCCC2)C2CCCCC2)CC1,-3.8
6,COC(=O)c1ccc(CSc2ccc(N)cc2)cc1,36.2
7,O=C(OC1CCCC1)C1(O)CCCCC1,12.7
8,c1ccc(C(c2ccccc2)c2cc(-c3cc(C(c4ccccc4)c4ccccc4)[nH]n3)n[nH]2)cc1,21.4
9,Cn1c(N)c(-n2[nH]c(=O)n(-c3ccccc3)c2=O)c(=O)n(C)c1=O,15.3
10,CCN(CC)CCN(C(=Nc1ccccc1)N1CCCCC1)c1ccccc1,-35.2
11,CCOC(=O)c1c(C(F)(F)F)oc2c1ccc1nc3nonc3nc12,21.6
12,Cc1ccc(NC(=O)C(=O)CC(=O)c2c(C)n([O-])c3ccccc3[n+]2=O)cc1C,-1.55
13,O=C1Nc2cc([N+](=O)[O-])c(Br)cc2C1=O,27.4
14,[O]=[W](=[O])([OH])[OH],-13.2
15,O=C1c2ccccc2NC(c2cc(Cl)cc(Cl)c2O)N1CCc1ccccn1 (stereo unspecified),-21.9
16,COC(=O)c1cc(-c2cccc3ccccc23)[nH]c(=O)c1C#N,0.35
